In PubChem BioAssay (Tox21) one finds outcome and Potency data, which are given here for 36 compounds.

A short description of assay [1]: qHTS assay to test for compound auto fluorescence at 535 nm (green) in HEK293 cells (AID 720680). On the technique in general: In qHTS, concentration-response curves come from the screen itself.
Assay [2] in a line: qHTS assay to test for compound auto fluorescence at 460 nm (blue) in HEK293 cell free culture (AID 720681). Also: potency is read from the fitted curve at half-maximal effect. In short, it runs like this:
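Compounds were added to cell-free DMEM with 10% FBS and fluorescence read directly. The blue channel used 405 nm excitation and 460 nm emission, with triamterene as the reference fluorophore.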

Assay [3] is described as follows: qHTS assay to test for compound auto fluorescence at 590 nm (red) in HEK293 cell free culture (AID 720683). In short, it runs like this: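 Cell-free wells of DMEM with 10% FBS received compound, and intrinsic fluorescence was read at excitation/emission 540/590 nm. Values expressed as equivalence to Rose Bengal sodium.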
The nature of assay [4]: qHTS assay to test for compound auto fluorescence at 590 nm (red) in HepG2 cell free culture (AID 720684). The procedure, abridged:
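Rose Bengal sodium served as the reference for red signal. Test compounds were dispensed into serum-containing MEM (10% FBS) without cells, and plates were read at 540/590 nm.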

A short description of assay [5]: qHTS assay to test for compound auto fluorescence at 460 nm (blue) in HepG2 cell free culture (AID 720685). Also: potency is read from the fitted curve at half-maximal effect. In short, it runs like this: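 Cell-free plates of MEM plus 10% FBS received 23 nL compound or DMSO vehicle; blue-channel (405/460 nm) intensity scored against triamterene as reference fluorophore.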
Assay [6] in a line: qHTS assay to test for compound auto fluorescence at 535 nm (green) in HepG2 cell free culture (AID 720686).
A short description of assay [7]: qHTS assay to test for compound auto fluorescence at 460 nm (blue) in HepG2 cells (AID 720687). In short, it runs like this: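 HepG2 cells in MEM with 10% FBS, attached overnight at 37 C, were exposed to compound or DMSO for 1 hr at 37 C, 5% CO2. Blue fluorescence was read at 405/460 nm, with triamterene as reference fluorophore.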
Assay [8] has as its target Glucocorticoid receptor (Homo sapiens) (UniProt P04150). In words: qHTS assay to identify small molecule agonists of the glucocorticoid receptor (GR) signaling pathway (AID 720691; active = well fitted activation curve with a large enough effect in the signal ratio in the repeat runs, not every such curve was filed as active; the % refers to the signal ratio). Conditions: GR-bla HeLa, beta-lactamase reporter ratio, 18 h; activation: at 62.4 µM (top of the series) unless noted. The procedure, abridged: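 Steps: seed GR-bla HeLa cells, incubate 4 h at 37 C/5% CO2; pin-transfer DMSO-dissolved compounds; incubate 18 h at 37 C; add LiveBLAzer B/G FRET substrate; after 2 h at room temperature, measure fluorescence.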

The target is the same in assay [9]. In words: qHTS assay to identify small molecule antagonists of the glucocorticoid receptor (GR) signaling pathway (AID 720692; active = well fitted inhibition curve with a large enough effect in the signal ratio in the repeat runs, not every such curve was filed as active; the % refers to the signal ratio; also: potency is read from the fitted curve at half-maximal effect). In short, it runs like this: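 Antagonism was scored as loss of dexamethasone-driven (5 nM final) reporter signal in HeLa cells bearing a glucocorticoid response element–beta-lactamase construct, after 18 h compound exposure at 37 C and 2 h FRET substrate loading.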

Assay [10] can be described thus: qHTS assay to test for compound auto fluorescence at 535 nm (green) in HEK293 cell free culture (AID 720682). In short, it runs like this: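 Green-label autofluorescence (485 nm excitation, 535 nm emission) measured on compound added to cell-free culture medium (DMEM, 10% FBS). Output is expressed relative to fluorescein.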

Values joined by “and” are separate entries in the source; they are usually repeats but may differ in a detail not shown here. Equal values may be shown once. Results filed as inconclusive are left out. Active and inactive are the calls of the source. Unless noted, calls follow the shape of the dose curve; as a rule, active = well fitted curve in the direction sought with a large enough effect in the repeat runs; inconclusive = weak or mixed curves; inactive = flat fitted curve, though single readings scatter.
Tags tell the direction and shape of the fitted curve or compound fluorescence and quenching.

Sequence of Glucocorticoid receptor (Homo sapiens) (P04150 whole entry, looked up): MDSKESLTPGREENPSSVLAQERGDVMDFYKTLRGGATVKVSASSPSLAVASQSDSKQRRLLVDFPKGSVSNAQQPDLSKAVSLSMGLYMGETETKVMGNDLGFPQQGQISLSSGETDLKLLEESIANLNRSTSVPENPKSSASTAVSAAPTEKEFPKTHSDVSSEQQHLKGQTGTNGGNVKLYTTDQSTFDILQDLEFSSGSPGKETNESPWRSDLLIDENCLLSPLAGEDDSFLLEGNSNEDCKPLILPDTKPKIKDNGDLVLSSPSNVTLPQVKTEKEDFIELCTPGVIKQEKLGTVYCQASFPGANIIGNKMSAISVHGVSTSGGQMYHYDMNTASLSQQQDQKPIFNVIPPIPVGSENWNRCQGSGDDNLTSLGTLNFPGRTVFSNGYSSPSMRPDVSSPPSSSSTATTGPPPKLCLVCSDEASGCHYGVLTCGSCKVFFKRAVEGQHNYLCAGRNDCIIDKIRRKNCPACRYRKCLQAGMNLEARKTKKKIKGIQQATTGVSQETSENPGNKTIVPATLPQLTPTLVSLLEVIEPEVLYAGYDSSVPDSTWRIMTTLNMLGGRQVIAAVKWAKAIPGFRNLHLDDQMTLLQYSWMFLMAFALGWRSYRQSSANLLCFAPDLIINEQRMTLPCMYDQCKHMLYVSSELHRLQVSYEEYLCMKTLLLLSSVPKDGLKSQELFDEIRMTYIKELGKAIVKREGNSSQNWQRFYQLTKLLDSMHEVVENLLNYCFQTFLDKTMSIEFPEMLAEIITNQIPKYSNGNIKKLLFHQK

Turning to `C/C=C(C)/C=C/C=C(C)C`, the call in assay [1], in [3], in assay [4], in assay [6] and in assay [7] was inactive. The Potency entry in assay [2] and in assay [5] was “inactive” each time.
As for `C=C(C#N)C(=O)OCC`, the call in [1], in [3], in assay [4], in assay [6] and in [7] was inactive. The Potency result in [2], in assay [5], in assay [8] and in assay [9] was “inactive” throughout.
`CC(C)(N=C=O)c1cccc(C(C)(C)N=C=O)c1`: the call in assay [1], in [3], in assay [4], in [6] and in [7] was inactive. The Potency entry in [2], in assay [5], in assay [8] and in [9] was “inactive” each time.
As for `O=C1CCCCC1`, the compound was called inactive in assay [1], in assay [3], in [4], in assay [6] and in assay [7]. In addition, the Potency result in assay [2], in assay [5], in [8] and in assay [9] was “inactive” throughout.
Consider `CC(C)NCC(O)COc1cccc2ccccc12` (stereo unspecified), for which the outcome in assay [1], in [3], in [4], in assay [6] and in assay [7] was inactive. For the same compound, the Potency entry in [2] and in [5] was “inactive” throughout.
In the case of `Cn1c([N+](=O)[O-])cnc1COC(N)=O`, the outcome in [1], in [3], in assay [4], in assay [6] and in assay [7] was inactive. Also, the Potency entry in [2], in assay [5], in [8] and in assay [9] was “inactive” each time.
On to `Cc1ccc(C(=O)O)o1`, for which the outcome in assay [1], in assay [3], in assay [4], in [6] and in assay [7] was inactive. The Potency result in [2], in assay [5], in assay [8] and in assay [9] was “inactive” each time.
Take `O=C(Cl)c1c(Cl)c(Cl)c(C(=O)Cl)c(Cl)c1Cl`: the call in assay [1], in [3], in assay [4], in assay [6] and in [7] was inactive. The Potency entry in assay [2], in assay [5], in assay [8] and in assay [9] was “inactive” in each case.
With `C[C@@H](O)[C@H]1C(=O)N2C(C(=O)O)=C(S[C@@H]3CN[C@H](C(=O)N(C)C)C3)[C@H](C)[C@H]12`, the compound was classed as inactive in [1], in assay [3], in assay [4], in assay [6] and in [7]. Further, the Potency entry in assay [2], in assay [5] and in [8] was “inactive” throughout.
For the compound `O=C(Oc1ccccc1)c1ccc(O)cc1`, the compound was classed as inactive in [1], in [3], in assay [4], in assay [6] and in assay [7]. Further, the Potency result in [2], in assay [5] and in [8] was “inactive” each time.
For the compound `Nc1nc2ncc(CNc3ccc(C(=O)N[C@@H](CCC(=O)O)C(=O)O)cc3)nc2c(=O)[nH]1`, the compound was classed as inactive in assay [1], in assay [3], in assay [4] and in [6]. The Potency in [2] is 35.5 µM (active); in assay [5], 35.5 µM [fluorescent] (active). The Potency result in assay [8] and in [9] was “inactive” each time.
As to `NC(=O)/N=N/C(N)=O`, the outcome in assay [1], in assay [3], in assay [4], in assay [6] and in assay [7] was inactive. Moreover, the Potency result in [2], in [5], in assay [8] and in assay [9] was “inactive” each time.
Regarding `O=C(c1cc(O)c(O)c(O)c1)c1ccc(O)c(O)c1O`, the compound was called inactive in assay [1], in [3], in assay [4], in [6] and in assay [7]. In addition, the Potency result in [2], in assay [5] and in assay [8] was “inactive” in each case.
For `O=S(=O)(O)c1cc(S(=O)(=O)O)c2c(N=Nc3ccccc3)c(O)ccc2c1`, the compound was classed as inactive in assay [1], in assay [3], in [4], in [6] and in [7]. For the same compound, the Potency entry in [2], in assay [5], in [8] and in assay [9] was “inactive” each time.
With `O=C1O[C@H](CO)[C@@H](O)[C@H](O)[C@H]1O`, the compound was classed as inactive in assay [1], in assay [3], in assay [4], in assay [6] and in [7]. Also, the Potency result in [2], in assay [5], in assay [8] and in assay [9] was “inactive” each time.
Take `CN(C)c1cccc(O)c1`: the compound was called inactive in assay [1], in assay [3], in assay [4], in assay [6] and in assay [7]. Moreover, the Potency entry in [2], in [5], in assay [8] and in assay [9] was “inactive” each time.
In the case of `CCCCOCCO`, the compound was called inactive in assay [1], in assay [3], in assay [4], in [6] and in assay [7]. The Potency result in assay [2], in assay [5], in [8] and in [9] was “inactive” throughout.
For the compound `O=c1c(-c2ccc(O)cc2)coc2cc(O)ccc12`, the compound was classed as inactive in assay [1], in [3], in [4], in assay [6] and in assay [7]. The Potency entry in [2], in [5] and in assay [8] was “inactive” in each case.
With `OCCOCCOCCOCCO`, the compound was called inactive in [1], in [3], in [4], in assay [6] and in [7]. For the same compound, the Potency entry in assay [2], in assay [5], in assay [8] and in [9] was “inactive” throughout.
Turning to `Nc1cc(-c2ccncc2)c[nH]c1=O`, the result in [1], in assay [3], in [4], in assay [6] and in assay [7] was inactive. In addition, the Potency entry in assay [2], in [5] and in assay [8] was “inactive” in each case.
With `CCCCCCCCCCC=CC1CC(=O)OC1=O` (stereo unspecified), the outcome in assay [1], in assay [3], in assay [4], in assay [6] and in [7] was inactive. The Potency entry in assay [2], in assay [5] and in [8] was “inactive” throughout. Besides, the Potency in assay [9] was 15.6 µM (active) and 49 µM (active).
For the compound `C=C(C)C(=O)OCCC[Si](OC)(OC)OC`, the compound was called inactive in assay [1], in assay [3], in [4], in assay [6] and in assay [7]. Also, the Potency result in assay [2], in [5], in [8] and in assay [9] was “inactive” each time.
On to `CC1CC(OC(=O)c2ccccc2O)CC(C)(C)C1` (stereo unspecified), for which the compound was called inactive in [1], in assay [3], in [4], in assay [6] and in assay [7]. Moreover, the Potency entry in assay [2], in [5], in [8] and in [9] was “inactive” in each case.
For `COC(=O)c1ccccc1O`, the compound was classed as inactive in assay [1], in assay [3], in [4], in [6] and in assay [7]. In addition, the Potency entry in [2] and in [5] was “inactive” each time.
With `C[C@@H]1O[C@@H](OC[C@H]2O[C@@H](Oc3c(-c4ccc(O)c(O)c4)oc4cc(O)cc(O)c4c3=O)[C@H](O)[C@@H](O)[C@@H]2O)[C@H](O)[C@H](O)[C@H]1O`, the compound was called inactive in [1], in [3], in [4], in assay [6] and in assay [7]. For the same compound, the Potency result in assay [2], in assay [5], in assay [8] and in [9] was “inactive” each time.
Consider `CCCCCCCCCCCCN`, for which the call in [1], in [3], in assay [4], in assay [6] and in assay [7] was inactive. For the same compound, the Potency result in assay [2], in assay [5], in assay [8] and in assay [9] was “inactive” each time.
For the compound `O=[N+]([O-])c1cc(N(CCO)CCO)ccc1NCCO`, the compound was called inactive in assay [1], in assay [3], in assay [4], in assay [6] and in assay [7]. Also, the Potency result in [2] and in [5] was “inactive” in each case.
On to `CN(C)c1ccc(C(=N)c2ccc(N(C)C)cc2)cc1`, for which the compound was called inactive in assay [1], in assay [10], in assay [3], in assay [4] and in [6]. Besides, the Potency entry in [5] and in assay [8] was “inactive” each time.
`CCC(=O)O`: the call in assay [1], in assay [3], in assay [4], in assay [6] and in assay [7] was inactive. Further, the Potency entry in assay [2], in assay [5], in assay [8] and in assay [9] was “inactive” throughout.
Turning to `C=C1CC[C@H](O)CC1=C/C=C1\CCC[C@]2(C)[C@@H]([C@H](C)/C=C/[C@H](C)C(C)C)CC[C@@H]12`, the compound was called inactive in assay [1], in assay [3], in assay [4], in assay [6] and in assay [7]. Further, the Potency entry in assay [2], in [5] and in assay [8] was “inactive” throughout.
Regarding `O=C(O)c1ccc([N+](=O)[O-])cc1`, the call in assay [1], in assay [3], in assay [4], in [6] and in assay [7] was inactive. The Potency entry in assay [2], in assay [5], in assay [8] and in [9] was “inactive” in each case.
In the case of `Clc1cc(Cl)c(Cl)cc1Cl`, the outcome in assay [1], in assay [3], in [4], in assay [6] and in assay [7] was inactive. Also, the Potency entry in assay [2], in [5], in [8] and in assay [9] was “inactive” throughout.
As for `OC[C@@H](O)[C@@H](O)[C@H](O)[C@@H](O)CO`, the compound was classed as inactive in [1], in assay [3], in [4], in assay [6] and in assay [7]. Moreover, the Potency result in assay [2] and in [5] was “inactive” each time.
For the compound `CCCCCCOC(C)=O`, the outcome in [1], in assay [3], in assay [4], in assay [6] and in [7] was inactive. Moreover, the Potency entry in [2], in assay [5], in assay [8] and in assay [9] was “inactive” throughout.
For the compound `c1ccc2[nH]cnc2c1`, the call in [1], in assay [3], in assay [4], in [6] and in assay [7] was inactive. Further, the Potency result in assay [2] and in [5] was “inactive” in each case.
As for `c1ccc2ccccc2c1`, the outcome in assay [1], in assay [3], in assay [4], in [6] and in [7] was inactive. The Potency result in [2] and in assay [5] was “inactive” in each case.
